Our source for the composite z-score values is PubChem BioAssay.

For this experiment, the target named is Focal adhesion kinase 1 (Homo sapiens) (UniProt Q05397). Briefly: small-molecule microarray binders of FAK, primary screen, biochemical, 635/667 nm fluorescence, BSA, DTT (AID 1130).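 Also: composite of spot emission at 667 nm and signal to noise over triplicate slides.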 The settings on record: PTK2 binding, 635 nm fluorescence, higher = more signal.
Chain of Focal adhesion kinase 1 (Homo sapiens) (Q05397 whole entry, looked up): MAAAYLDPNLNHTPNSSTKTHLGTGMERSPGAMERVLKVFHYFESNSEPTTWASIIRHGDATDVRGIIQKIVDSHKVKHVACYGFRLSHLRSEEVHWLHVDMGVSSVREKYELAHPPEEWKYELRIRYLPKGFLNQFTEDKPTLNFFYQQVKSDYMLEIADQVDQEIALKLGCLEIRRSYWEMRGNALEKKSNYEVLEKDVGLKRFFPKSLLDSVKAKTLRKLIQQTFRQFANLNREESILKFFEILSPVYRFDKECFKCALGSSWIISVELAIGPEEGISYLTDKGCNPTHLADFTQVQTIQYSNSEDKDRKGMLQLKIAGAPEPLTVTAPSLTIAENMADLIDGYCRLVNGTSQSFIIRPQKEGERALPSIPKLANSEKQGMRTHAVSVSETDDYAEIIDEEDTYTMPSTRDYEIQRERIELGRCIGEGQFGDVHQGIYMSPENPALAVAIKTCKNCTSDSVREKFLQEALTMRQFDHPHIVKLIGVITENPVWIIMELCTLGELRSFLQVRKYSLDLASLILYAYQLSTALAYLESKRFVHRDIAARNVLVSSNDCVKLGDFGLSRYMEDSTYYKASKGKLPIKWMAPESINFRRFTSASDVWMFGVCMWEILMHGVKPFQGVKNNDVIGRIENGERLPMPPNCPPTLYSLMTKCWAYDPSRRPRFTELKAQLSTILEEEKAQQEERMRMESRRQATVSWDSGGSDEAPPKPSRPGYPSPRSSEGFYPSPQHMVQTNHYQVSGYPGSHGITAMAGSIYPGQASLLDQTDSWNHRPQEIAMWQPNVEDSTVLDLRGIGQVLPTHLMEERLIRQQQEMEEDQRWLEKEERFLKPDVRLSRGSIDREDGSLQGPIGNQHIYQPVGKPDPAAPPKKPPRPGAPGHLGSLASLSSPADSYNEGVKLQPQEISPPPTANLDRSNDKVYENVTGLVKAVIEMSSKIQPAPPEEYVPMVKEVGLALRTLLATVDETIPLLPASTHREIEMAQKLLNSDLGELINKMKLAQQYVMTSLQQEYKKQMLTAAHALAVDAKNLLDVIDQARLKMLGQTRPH
`CC(C)[C@@H](OCc1ccccc1)[C@H](C)C=NOC[C@@H](O)COCc1ccco1` yielded a composite z-score of -0.277.

The molecule `CC(C)(C)N1C(=O)[C@H]2[C@H]3[C@H](O)C=CC(=O)[C@@H]3CC[C@H]2C1=O` had a composite z-score of -0.258.

Molecule `CCOC(=O)[C@H](CC(C)C)NC(=O)CCC1CC(OC(=O)NCc2cccc3ccccc23)CC2(CCCC(COC(=O)NCCOC)O2)O1` (stereo partly specified) had a composite z-score of 0.175.

The molecule `Cc1ccc(S(=O)(=O)n2c3ccccc3c3nnc(C(=O)c4ccccc4)nc32)cc1` had a composite z-score of -0.0158.

`CCN1C(=O)[C@H]2[C@H]3[C@H](O)[C@H](O)CC(=NOC[C@H]4O[C@H](c5ccccc5)C=C[C@@H]4Oc4ccc(OC)cc4)[C@@H]3CC[C@H]2C1=O` yielded a composite z-score of -0.139.

As for `Cc1cc2c(c(=O)o1)[C@@H](O)[C@H]1O[C@H]1C2=O`, the composite z-score was 0.123.

With `C#CCCCON=C1C[C@@H](O)[C@@H](O)[C@@H]2[C@@H]3C(=O)N(c4cccc(Oc5ccccc5)c4)C(=O)[C@@H]3CC[C@H]12`, the composite z-score was -0.427.

`CC(CCN1CCc2nc(-c3ccccc3)c(-c3ccccc3)cc2C1)=NOC[C@@H](O)[C@H]1O[C@@H]2OC(C)(C)O[C@@H]2[C@H]1O` showed a composite z-score of 0.182.

Consider `CC(CCN1CCc2nc(-c3ccccc3)c(-c3ccccc3)cc2C1)=NOC[C@@H](O)COCc1ccco1`, for which the composite z-score was determined as 0.475.

`CSCC[C@@H]1NC(=O)CC=C[C@@H](C)COC(=O)[C@@H](C)COC1=O`: the composite z-score was -0.948.

`CC(=O)Nc1ccc([C@@H]2N[C@H](C(=O)O)CC[C@H]2C)cc1` showed a composite z-score of 1.12.

As for `C#CCCCON=C1[C@H]2CCn3c(=O)n(-c4ccccc4)c(=O)n3[C@H]2[C@H](O)[C@@H]2O[C@H]12`, the composite z-score stood at 0.093.

`COC(=O)[C@@H]1CC[C@H](C)[C@@H](c2ccc(C)cc2)N1C(=O)c1ccc(C=NOC[C@@H](C)[C@H](OCc2ccccc2)C(C)C)cc1` returned a composite z-score of 0.936.

As for `CCOC(=O)[C@H](Cc1ccccc1)NC(=O)CCC1CC(OC(=O)NCc2cccc3ccccc23)CC2(CCCC(COC(=O)NCCC(C)C)O2)O1` (stereo partly specified), the composite z-score is -0.225.

Consider `C=CC[C@@H]1C=C[C@H](ON=C2[C@H]3CCn4c(=O)n(-c5ccccc5)c(=O)n4[C@H]3[C@H](O)[C@@H]3O[C@H]23)[C@@H](CO)O1`, for which the composite z-score is -0.118.

The molecule `CCOC(=O)[C@H](CC(C)C)NC(=O)CCC1CC(OC(=O)NCc2cccc3ccccc23)CC2(CCCC(COC(=O)NCCOc3ccccc3)O2)O1` (stereo partly specified) returned a composite z-score of 0.0968.

Regarding `C[C@@H](c1ccccc1)N1C(=O)[C@H]2[C@H]3[C@H](O)[C@H](O)CC(=NOCc4ccccc4)[C@H]3CC[C@H]2C1=O`, the composite z-score is 0.0785.

In the case of `CCCNC(=O)OC[C@H]1O[C@H](CCON=C(C)CCN2CCc3nc(CC)c(CC)cc3C2)C=C[C@@H]1Oc1ccc(OC)cc1`, the composite z-score is 0.512.

`CCCNC(=O)OC[C@H]1O[C@H](CCON=C(C)C)C=C[C@@H]1Oc1ccc(OC)cc1` returned a composite z-score of 0.105.

In turn, `CC(=O)O[C@H]1C2=CO[C@H](C)[C@H]3[C@H]4C5=C([C@H](O)[C@H]6O[C@H]6C5=O)[C@H](OC4C)[C@@]23C(=O)[C@@H]2O[C@@H]21` (stereo partly specified) came in with a composite z-score of -0.703.

For `C=CC[C@@H]1C=C[C@H](ON=C[C@@H](C)[C@H](OCc2ccccc2)C(C)C)[C@@H](CO)O1`, the composite z-score was -0.472.

On to `COC(=O)CC=C[C@@H](C)[C@@H](C=NOC(C)CN1CCCc2nc(C)c(C)cc21)OC` (stereo partly specified), for which the composite z-score is 0.0673.

Consider `CC(CCN1CCCCc2nc(C)c(C)cc21)=NOC[C@@H](C)[C@H](OCc1ccccc1)C(C)C`, for which the composite z-score is -0.0923.

`CON=C(C)CCC(=O)OC[C@H]1O[C@H](c2ccccc2)C=C[C@@H]1Oc1ccc(OC)cc1` came in with a composite z-score of -0.0144.

As to `CON=CC[C@@H]1C=C[C@H](OC(C)=O)[C@@H](COC(C)=O)O1`, the composite z-score came to 0.538.

Take `Cn1c(=O)n2n(c1=O)[C@H]1[C@H](O)[C@@H]3O[C@@H]3C(=O)[C@H]1CC2`: the composite z-score was -0.515.

Turning to `COc1ccc(COC(=O)NN=C2C[C@@H](O)[C@@H](O)[C@@H]3[C@@H]4C(=O)N(Cc5ccccc5)C(=O)[C@@H]4CC[C@H]23)cc1`, the composite z-score worked out at 0.0115.

For `C#CCCCON=C1C[C@@H](O)[C@@H](O)[C@@H]2[C@@H]3C(=O)N(C(C)(C)C)C(=O)[C@@H]3CC[C@@H]12`, the composite z-score was 0.324.

In turn, `C[C@@H](c1ccccc1)N1C(=O)[C@H]2[C@H]3[C@H](O)[C@H](O)CC(=NO[C@@H]4O[C@H](CO)[C@@H](O)[C@H](O)[C@H]4O)[C@H]3CC[C@H]2C1=O` had a composite z-score of -0.0492.

On to `CCOC(=O)CCN1C(=O)[C@H]2[C@H]3[C@H](O)[C@H](O)CC(=NOCc4ccccc4)[C@H]3CC[C@H]2C1=O`, for which the composite z-score was -0.017.

Molecule `CO[C@H]1COC(=O)[C@@H](C)COC(=O)[C@H](COCc2ccccc2)NC(=O)CC=C[C@H]1C` had a composite z-score of -0.0555.

`COc1cccc([C@H]2Oc3ccc(OC)cc3C(=NO[C@@H]3O[C@H](COC(C)=O)[C@@H](OC(C)=O)[C@H](OC(C)=O)[C@H]3OC(C)=O)[C@@H]2O)c1` returned a composite z-score of 0.478.

With `CCOC(=O)[C@H](CC(C)C)NC(=O)CCC1CC(OC(=O)NCc2ccc3c(c2)OCO3)CC2(CCCC(COC(=O)NCc3cccc(C(F)(F)F)c3)O2)O1` (stereo partly specified), the composite z-score stood at 0.201.

The molecule `CCN1C(=O)[C@H]2[C@H]3[C@H](O)[C@H](O)CC(=NOCC(C)C)[C@@H]3CC[C@H]2C1=O` gave a composite z-score of 0.627.

The molecule `COC(=O)[C@H](C)NC(=O)CCC1CC(OC(=O)NCCc2ccc(F)cc2)CC2(CCCC(COC(=O)NCCC(C)C)O2)O1` (stereo partly specified) registered a composite z-score of 0.0069.

Molecule `C=CC[C@@H]1C=C[C@H](ON=C(C)CCN2CCc3nc(-c4ccccc4)c(-c4ccccc4)cc3C2)[C@@H](CO)O1` showed a composite z-score of -0.372.
